Test results: PubChem BioAssay AID720650 (Broad Institute, 2013)
Values without a mark were called inactive. Active and inactive are the calls of the source. The rule behind the calls is not given here.

Assay: Biochemical counterscreen for C difficile toxins, absence of UDPG, inhibitor dose response (AID 720650)
Details: series mostly up to 19.5 µM

Compound	AC50
O=C(CSc1nnc(-c2ccncc2)o1)N1CCCCCC1	inactive
Cn1cc(C(CO)Cc2ccccc2)c2ccccc21 (stereo not drawn)	> 39 µM
Cn1c(=O)c2c(nc(N3CCOCC3)n2CCSc2ncccn2)n(C)c1=O	inactive
